# Values without a mark were called inactive.
# Columns and labels:
# Assay in all cases: log2 ratio of Biotin-Ahx-Ub-VS probe labelling (fragment/DMSO); higher = less target engagement (more negative = stronger competition), active = hit call of the paper (q ≤ 0.05, log2 ratio ≤ -1)
# Settings in all cases: compound concentration: 200 uM; treatment time: 3 h
# OTUD6B = target: T1, OTUD6B (UniProt Q8N6M0)
# T1 sequence (whole entry): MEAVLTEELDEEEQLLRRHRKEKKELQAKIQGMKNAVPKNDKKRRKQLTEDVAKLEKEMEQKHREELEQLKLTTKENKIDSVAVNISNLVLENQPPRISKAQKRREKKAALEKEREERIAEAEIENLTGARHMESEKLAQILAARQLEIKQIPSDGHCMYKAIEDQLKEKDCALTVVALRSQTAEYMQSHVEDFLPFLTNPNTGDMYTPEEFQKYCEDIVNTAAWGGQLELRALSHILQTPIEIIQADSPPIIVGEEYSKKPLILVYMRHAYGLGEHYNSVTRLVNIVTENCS
# Procedure, shortened: (§1)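 The table lists average log2 ratios of fragment over vehicle, from an unpaired t-test on global-median-normalised Spectronaut label-free quantities. Proteins with ≥2 unique peptides were used. Samples were HEK293T lysate (495 µg) treated in triplicate with fragment at 200 µM or vehicle for 3 h, then with Biotin-Ahx-Ub-VS (0.5 µM final) for 1 h, with labelled DUBs NeutrAvidin-enriched and run by diaPASEF LC-MS/MS.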
# OTUD7B = target: T2, OTUD7B (UniProt Q6GQQ9)
# T2 sequence (whole entry): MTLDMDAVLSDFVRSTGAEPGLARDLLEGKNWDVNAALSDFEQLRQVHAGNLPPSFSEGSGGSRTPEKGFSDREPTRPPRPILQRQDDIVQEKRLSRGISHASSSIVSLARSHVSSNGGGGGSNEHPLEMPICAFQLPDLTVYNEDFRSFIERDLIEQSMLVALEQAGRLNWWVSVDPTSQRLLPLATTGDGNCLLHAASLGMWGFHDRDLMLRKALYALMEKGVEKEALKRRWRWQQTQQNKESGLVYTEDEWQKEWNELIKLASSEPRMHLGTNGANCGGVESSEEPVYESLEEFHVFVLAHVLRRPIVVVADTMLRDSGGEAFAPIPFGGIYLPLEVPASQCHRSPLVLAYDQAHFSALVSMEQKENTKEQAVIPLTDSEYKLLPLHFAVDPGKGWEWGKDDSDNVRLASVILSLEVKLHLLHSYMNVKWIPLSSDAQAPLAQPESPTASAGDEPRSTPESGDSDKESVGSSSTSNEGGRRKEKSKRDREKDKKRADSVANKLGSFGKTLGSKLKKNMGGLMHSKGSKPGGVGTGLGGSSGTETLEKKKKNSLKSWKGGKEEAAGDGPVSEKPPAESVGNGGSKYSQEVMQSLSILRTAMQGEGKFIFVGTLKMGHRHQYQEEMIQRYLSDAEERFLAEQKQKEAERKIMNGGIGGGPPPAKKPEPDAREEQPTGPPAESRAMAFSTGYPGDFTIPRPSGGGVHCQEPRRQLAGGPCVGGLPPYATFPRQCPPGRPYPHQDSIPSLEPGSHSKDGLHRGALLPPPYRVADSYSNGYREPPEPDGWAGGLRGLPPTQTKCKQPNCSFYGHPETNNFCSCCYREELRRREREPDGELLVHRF
# Procedure, shortened: as §1
# PRPF8 = PRPF8 (UniProt Q6P2Q9)
# Procedure, shortened: as §1
# PSMD7 = target: T3, PSMD7 (UniProt P51665)
# T3 sequence (whole entry): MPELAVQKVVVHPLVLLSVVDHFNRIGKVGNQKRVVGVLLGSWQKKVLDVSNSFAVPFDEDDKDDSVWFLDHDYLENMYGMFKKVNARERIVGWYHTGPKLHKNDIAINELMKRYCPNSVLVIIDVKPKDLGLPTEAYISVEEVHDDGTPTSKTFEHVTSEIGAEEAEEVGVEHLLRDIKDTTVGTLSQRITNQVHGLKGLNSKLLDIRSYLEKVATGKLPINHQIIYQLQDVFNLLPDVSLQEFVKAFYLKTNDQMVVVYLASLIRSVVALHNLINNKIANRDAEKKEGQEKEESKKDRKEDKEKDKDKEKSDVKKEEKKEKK
# Procedure, shortened: as §1
# UCHL1 = UCHL1 (UniProt P09936)
# Procedure, shortened: as §1
# UCHL3 = target: T4, UCHL3 (UniProt P15374)
# T4 sequence (whole entry): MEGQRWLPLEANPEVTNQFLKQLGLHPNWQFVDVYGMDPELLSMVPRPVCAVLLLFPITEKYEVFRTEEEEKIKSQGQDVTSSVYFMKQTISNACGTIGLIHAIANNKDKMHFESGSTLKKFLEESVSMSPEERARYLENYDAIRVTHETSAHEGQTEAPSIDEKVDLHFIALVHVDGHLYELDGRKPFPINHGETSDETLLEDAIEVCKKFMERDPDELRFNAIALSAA
# Procedure, shortened: as §1
# UCHL5 = target: T5, UCHL5 (UniProt Q9Y5K5)
# T5 sequence (whole entry): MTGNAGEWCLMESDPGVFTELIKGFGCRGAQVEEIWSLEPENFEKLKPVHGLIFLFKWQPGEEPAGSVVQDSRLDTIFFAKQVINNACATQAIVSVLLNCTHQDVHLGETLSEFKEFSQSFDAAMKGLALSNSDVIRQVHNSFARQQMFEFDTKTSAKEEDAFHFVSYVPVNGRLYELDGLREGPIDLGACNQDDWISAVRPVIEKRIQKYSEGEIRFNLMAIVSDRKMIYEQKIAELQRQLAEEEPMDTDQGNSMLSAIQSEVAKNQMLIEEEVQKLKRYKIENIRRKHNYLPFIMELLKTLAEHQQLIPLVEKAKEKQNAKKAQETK
# Procedure, shortened: as §1
# USP10 = USP10 (UniProt Q14694)
# Procedure, shortened: as §1
# USP15 = target: T6, USP15 (UniProt Q9Y4E8)
# T6 sequence (whole entry): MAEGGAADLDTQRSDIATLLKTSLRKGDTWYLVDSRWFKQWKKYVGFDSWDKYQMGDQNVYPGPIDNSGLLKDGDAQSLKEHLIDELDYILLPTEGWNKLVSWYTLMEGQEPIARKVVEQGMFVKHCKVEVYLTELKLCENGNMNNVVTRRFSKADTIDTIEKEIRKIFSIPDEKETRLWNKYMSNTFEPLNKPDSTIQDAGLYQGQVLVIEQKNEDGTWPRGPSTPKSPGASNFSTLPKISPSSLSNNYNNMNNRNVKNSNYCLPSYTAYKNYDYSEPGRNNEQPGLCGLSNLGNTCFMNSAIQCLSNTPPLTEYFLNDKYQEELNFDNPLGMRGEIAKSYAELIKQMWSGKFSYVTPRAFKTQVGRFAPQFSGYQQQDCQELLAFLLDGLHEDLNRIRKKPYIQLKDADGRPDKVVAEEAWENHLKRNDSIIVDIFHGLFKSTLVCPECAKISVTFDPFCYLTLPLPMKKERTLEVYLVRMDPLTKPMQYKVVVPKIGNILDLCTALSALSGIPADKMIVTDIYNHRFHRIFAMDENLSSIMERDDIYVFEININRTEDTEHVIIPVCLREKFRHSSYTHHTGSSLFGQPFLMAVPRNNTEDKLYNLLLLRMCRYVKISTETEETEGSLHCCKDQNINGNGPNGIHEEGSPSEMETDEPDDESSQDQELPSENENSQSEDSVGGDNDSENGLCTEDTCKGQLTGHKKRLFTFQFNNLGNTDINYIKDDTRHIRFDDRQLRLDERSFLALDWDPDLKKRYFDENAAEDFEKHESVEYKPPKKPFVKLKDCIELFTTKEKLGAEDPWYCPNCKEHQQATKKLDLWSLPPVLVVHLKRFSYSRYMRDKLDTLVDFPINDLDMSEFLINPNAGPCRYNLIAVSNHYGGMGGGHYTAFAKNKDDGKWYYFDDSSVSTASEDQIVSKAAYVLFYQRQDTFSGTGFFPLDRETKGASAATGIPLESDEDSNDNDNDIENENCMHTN
# Procedure, shortened: as §1
# USP16 = USP16 (UniProt Q9Y5T5)
# Procedure, shortened: as §1
# UCHL1, sequence (P09936 whole entry, looked up): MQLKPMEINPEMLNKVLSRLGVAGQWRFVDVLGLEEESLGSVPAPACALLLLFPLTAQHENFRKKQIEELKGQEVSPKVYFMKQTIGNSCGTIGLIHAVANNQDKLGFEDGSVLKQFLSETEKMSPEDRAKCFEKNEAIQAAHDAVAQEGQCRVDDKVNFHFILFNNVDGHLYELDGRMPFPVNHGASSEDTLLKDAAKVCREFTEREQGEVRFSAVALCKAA
# USP16, sequence (Q9Y5T5 whole entry, looked up): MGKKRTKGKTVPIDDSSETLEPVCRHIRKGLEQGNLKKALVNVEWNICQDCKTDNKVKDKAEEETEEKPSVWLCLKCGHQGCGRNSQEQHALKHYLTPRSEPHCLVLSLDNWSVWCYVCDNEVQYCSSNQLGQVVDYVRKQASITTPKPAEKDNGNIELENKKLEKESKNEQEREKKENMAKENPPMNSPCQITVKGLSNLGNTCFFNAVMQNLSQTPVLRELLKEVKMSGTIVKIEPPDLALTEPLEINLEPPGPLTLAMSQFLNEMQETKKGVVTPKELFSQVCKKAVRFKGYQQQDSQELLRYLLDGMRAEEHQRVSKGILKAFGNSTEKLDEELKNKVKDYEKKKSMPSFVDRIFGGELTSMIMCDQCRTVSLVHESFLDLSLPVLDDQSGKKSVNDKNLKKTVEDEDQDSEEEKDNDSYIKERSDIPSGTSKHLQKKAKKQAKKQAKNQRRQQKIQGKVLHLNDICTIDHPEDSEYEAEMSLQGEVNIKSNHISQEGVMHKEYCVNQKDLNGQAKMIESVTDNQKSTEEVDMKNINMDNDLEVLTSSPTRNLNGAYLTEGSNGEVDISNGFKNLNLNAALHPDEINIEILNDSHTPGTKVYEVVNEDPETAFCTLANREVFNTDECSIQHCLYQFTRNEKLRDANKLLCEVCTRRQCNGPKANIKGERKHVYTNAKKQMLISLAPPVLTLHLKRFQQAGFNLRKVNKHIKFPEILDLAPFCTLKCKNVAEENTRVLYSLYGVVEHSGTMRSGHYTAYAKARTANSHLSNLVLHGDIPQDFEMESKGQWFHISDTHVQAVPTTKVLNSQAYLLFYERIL
# USP10, sequence (Q14694 whole entry): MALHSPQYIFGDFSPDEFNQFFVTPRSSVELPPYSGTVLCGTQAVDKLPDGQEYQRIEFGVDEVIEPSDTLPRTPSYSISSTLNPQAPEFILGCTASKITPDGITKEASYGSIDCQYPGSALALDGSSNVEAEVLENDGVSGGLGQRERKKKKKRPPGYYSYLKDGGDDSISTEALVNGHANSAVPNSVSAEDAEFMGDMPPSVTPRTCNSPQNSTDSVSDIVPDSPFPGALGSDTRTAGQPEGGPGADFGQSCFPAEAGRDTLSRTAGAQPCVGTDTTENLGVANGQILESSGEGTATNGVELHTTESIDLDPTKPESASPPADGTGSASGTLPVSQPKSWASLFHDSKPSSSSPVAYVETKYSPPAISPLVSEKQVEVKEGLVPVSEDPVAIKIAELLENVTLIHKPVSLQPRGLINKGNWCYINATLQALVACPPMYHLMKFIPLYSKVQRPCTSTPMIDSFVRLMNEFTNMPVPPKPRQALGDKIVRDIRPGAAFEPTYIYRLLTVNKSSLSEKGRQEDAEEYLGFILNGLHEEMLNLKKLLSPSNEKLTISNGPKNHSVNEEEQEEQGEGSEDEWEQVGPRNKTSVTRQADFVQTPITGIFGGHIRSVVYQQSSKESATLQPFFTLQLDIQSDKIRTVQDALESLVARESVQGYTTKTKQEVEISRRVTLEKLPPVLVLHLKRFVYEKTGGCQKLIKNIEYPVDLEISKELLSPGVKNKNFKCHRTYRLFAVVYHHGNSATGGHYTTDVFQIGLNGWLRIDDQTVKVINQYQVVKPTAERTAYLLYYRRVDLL
structure (smiles),measurement,setting,value
N#Cc1ccc(CNC(=O)CCl)cc1,log2 ratio of Biotin-Ahx-Ub-VS probe labelling,OTUD6B,0.025
same,log2 ratio of Biotin-Ahx-Ub-VS probe labelling,OTUD7B,-0.865
same,log2 ratio of Biotin-Ahx-Ub-VS probe labelling,PRPF8,-0.187
same,log2 ratio of Biotin-Ahx-Ub-VS probe labelling,PSMD7,-0.28
same,log2 ratio of Biotin-Ahx-Ub-VS probe labelling,UCHL1,-1.19 (active)
same,log2 ratio of Biotin-Ahx-Ub-VS probe labelling,UCHL3,0.183
same,log2 ratio of Biotin-Ahx-Ub-VS probe labelling,UCHL5,-0.131
same,log2 ratio of Biotin-Ahx-Ub-VS probe labelling,USP10,-0.0787
same,log2 ratio of Biotin-Ahx-Ub-VS probe labelling,USP15,-0.145
same,log2 ratio of Biotin-Ahx-Ub-VS probe labelling,USP16,0.29

# Reference: the supplement of paper PMC11732987, “Enantioselective OTUD7B fragment discovery through chemoproteomics screening and high-throughput optimisation” (Communications Chemistry, 2025)
